Source: ChEMBL document CHEMBL1961873, “Compounds: GSK PKIS; Assays: Nanosyn kinase panel” (2012)

Legend:
[1] = target: Sphingosine kinase 1 (Homo sapiens) (UniProt Q9NYA1); conditions: at 1 µM;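 note: mean SPHK1 inhibition value reported from the GSK PKIS kinase panel screen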
[2] = target: T1, Sphingosine kinase 2 (Homo sapiens) (UniProt Q9NRA0); conditions: at 0.1 µM
T1 sequence (whole entry): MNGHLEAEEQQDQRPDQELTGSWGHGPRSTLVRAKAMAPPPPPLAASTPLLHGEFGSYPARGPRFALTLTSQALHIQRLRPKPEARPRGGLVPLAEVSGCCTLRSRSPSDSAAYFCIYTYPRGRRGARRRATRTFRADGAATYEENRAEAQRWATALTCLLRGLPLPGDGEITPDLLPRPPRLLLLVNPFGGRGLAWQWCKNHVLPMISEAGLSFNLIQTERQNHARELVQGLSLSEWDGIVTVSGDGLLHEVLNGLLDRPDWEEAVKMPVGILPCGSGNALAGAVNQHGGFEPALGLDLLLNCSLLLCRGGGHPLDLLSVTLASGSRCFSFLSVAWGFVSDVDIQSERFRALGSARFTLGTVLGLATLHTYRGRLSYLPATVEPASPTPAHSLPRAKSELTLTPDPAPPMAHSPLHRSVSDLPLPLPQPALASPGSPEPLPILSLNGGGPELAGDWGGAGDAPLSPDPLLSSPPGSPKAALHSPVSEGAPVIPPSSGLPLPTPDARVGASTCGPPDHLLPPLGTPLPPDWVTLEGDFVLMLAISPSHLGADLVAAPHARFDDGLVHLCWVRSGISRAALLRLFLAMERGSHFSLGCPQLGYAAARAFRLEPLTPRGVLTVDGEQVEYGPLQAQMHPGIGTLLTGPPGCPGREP

[3] = target: T1, Sphingosine kinase 2 (Homo sapiens); conditions: at 1 µM
[4] = target: Casein kinase II subunit alpha (Homo sapiens) (UniProt P68400); conditions: at 0.1 µM
Sequence of Casein kinase II subunit alpha (Homo sapiens) (P68400 whole entry, looked up): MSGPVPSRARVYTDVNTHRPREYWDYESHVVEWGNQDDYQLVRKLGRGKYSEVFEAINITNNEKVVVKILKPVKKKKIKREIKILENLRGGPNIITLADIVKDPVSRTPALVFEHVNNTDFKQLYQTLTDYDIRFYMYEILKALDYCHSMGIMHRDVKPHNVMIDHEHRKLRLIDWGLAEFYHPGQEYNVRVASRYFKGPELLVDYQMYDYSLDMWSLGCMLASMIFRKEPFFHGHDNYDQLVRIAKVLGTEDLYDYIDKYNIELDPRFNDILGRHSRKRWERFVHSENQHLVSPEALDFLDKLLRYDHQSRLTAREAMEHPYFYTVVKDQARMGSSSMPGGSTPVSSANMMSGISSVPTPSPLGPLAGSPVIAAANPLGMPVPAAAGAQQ

[5] = target: Casein kinase II subunit alpha (Homo sapiens) (UniProt P68400); conditions: at 1 µM
[6] = target: T2, Inhibitor of nuclear factor kappa-B kinase subunit alpha (Homo sapiens) (UniProt O15111); conditions: at 0.1 µM
T2 sequence (whole entry): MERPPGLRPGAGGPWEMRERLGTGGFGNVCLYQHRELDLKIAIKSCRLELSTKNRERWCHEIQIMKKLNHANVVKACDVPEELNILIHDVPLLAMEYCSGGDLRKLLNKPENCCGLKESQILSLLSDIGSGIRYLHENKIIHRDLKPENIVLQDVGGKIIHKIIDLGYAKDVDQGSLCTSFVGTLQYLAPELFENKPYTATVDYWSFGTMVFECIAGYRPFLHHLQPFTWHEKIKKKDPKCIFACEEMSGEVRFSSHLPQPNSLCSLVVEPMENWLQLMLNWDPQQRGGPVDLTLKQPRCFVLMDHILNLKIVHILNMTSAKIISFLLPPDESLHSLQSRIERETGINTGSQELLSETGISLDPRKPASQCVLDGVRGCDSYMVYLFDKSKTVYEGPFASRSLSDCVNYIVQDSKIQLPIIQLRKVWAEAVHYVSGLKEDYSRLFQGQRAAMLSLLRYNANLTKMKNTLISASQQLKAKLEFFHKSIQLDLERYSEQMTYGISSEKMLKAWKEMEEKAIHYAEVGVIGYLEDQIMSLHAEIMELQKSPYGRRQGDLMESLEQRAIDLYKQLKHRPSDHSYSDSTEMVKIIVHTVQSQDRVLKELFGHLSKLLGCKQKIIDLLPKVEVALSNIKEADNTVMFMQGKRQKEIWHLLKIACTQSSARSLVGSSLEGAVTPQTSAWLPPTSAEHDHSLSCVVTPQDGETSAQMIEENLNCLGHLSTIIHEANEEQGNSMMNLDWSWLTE

[7] = target: T3, Inhibitor of nuclear factor kappa-B kinase subunit beta (Homo sapiens) (UniProt O14920); conditions: at 0.1 µM
T3 sequence (whole entry): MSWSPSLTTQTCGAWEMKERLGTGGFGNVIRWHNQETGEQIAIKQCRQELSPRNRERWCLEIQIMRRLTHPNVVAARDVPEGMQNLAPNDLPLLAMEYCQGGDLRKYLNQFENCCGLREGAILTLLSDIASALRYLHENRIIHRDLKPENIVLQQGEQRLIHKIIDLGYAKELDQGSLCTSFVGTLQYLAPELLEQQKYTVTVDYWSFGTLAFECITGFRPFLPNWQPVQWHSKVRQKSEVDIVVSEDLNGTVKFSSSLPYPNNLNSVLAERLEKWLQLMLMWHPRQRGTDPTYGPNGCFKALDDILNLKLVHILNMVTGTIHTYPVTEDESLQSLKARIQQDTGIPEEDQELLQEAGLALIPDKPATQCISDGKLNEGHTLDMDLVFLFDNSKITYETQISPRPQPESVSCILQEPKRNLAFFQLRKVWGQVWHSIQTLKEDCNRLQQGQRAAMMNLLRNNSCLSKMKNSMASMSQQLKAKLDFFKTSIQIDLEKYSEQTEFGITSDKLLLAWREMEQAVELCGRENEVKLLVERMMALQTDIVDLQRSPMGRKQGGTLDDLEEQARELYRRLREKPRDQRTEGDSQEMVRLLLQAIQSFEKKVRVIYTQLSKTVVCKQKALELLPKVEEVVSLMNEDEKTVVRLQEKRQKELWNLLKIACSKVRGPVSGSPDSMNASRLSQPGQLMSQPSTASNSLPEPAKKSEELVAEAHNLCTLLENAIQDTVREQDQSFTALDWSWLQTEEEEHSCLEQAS

[8] = target: T3, Inhibitor of nuclear factor kappa-B kinase subunit beta (Homo sapiens); conditions: at 1 µM
[9] = target: T4, Inhibitor of nuclear factor kappa-B kinase subunit epsilon (Homo sapiens) (UniProt Q14164); conditions: at 0.1 µM
T4 sequence (whole entry): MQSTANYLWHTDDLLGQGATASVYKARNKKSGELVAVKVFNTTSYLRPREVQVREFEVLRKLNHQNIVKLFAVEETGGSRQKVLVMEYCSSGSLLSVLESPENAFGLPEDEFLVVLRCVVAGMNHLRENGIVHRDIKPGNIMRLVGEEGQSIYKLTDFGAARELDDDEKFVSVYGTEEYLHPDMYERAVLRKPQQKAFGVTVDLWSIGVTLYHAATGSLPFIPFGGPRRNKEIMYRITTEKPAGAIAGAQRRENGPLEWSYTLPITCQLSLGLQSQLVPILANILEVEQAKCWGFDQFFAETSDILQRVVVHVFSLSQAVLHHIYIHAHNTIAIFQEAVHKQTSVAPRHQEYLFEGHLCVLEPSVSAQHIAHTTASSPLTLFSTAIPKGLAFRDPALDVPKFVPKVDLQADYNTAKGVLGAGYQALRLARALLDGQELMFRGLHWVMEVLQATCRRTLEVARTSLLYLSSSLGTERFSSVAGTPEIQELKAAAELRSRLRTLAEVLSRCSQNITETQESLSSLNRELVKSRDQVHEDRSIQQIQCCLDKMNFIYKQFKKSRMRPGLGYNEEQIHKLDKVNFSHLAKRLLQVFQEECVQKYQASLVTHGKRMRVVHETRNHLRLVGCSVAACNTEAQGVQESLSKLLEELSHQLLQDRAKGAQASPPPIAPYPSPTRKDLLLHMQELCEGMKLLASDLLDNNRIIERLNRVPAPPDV

[10] = target: T4, Inhibitor of nuclear factor kappa-B kinase subunit epsilon (Homo sapiens); conditions: at 1 µM
[11] = target: T5, Serine/threonine-protein kinase Nek1 (Homo sapiens) (UniProt Q96PY6); conditions: at 0.1 µM
T5 sequence (whole entry): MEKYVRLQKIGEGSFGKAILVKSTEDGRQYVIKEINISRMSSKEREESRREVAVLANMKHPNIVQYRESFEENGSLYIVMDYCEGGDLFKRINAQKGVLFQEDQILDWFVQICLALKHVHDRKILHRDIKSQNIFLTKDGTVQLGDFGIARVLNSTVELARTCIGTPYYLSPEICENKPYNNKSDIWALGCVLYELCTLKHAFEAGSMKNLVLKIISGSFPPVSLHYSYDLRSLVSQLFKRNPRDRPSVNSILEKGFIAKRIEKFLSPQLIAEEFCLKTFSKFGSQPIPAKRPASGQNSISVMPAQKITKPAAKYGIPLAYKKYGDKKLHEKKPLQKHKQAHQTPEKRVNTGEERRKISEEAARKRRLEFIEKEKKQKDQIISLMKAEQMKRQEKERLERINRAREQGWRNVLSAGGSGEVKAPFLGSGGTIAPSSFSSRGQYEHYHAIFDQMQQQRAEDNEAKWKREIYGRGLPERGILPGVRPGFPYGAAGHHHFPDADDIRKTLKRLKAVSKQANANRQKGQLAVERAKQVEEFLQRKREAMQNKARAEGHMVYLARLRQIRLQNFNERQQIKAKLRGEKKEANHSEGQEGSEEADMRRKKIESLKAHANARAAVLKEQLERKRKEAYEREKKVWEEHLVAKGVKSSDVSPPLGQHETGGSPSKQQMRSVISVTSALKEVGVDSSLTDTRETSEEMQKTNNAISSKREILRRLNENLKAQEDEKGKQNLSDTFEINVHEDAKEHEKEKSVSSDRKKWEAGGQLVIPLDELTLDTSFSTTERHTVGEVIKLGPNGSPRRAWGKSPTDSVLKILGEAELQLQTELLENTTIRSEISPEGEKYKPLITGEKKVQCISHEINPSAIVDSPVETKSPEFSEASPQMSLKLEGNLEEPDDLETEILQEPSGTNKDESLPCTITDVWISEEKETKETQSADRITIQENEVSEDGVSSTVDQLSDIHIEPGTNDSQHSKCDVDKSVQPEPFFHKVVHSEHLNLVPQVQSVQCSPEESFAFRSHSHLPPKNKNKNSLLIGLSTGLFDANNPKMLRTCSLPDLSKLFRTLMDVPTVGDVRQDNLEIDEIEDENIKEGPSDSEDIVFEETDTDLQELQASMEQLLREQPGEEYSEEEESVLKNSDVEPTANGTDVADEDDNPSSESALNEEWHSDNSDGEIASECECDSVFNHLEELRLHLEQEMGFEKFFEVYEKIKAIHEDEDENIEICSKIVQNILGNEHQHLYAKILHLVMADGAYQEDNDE

[12] = target: T5, Serine/threonine-protein kinase Nek1 (Homo sapiens); conditions: at 1 µM
[13] = target: T6, Serine/threonine-protein kinase Nek2 (Homo sapiens) (UniProt P51955); conditions: at 0.1 µM
T6 sequence (whole entry): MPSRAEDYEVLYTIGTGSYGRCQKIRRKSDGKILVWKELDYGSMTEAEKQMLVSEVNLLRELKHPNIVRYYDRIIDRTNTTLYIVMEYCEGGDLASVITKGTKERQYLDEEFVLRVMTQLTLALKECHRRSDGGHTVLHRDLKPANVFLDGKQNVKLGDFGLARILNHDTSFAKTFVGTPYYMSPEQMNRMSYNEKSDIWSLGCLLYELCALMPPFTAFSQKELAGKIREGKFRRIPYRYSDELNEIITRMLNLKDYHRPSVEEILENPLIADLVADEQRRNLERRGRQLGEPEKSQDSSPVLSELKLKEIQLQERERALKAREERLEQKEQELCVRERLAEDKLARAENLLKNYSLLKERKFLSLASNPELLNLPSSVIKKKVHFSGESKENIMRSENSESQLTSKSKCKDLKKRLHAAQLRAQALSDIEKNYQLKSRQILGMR

[14] = target: T6, Serine/threonine-protein kinase Nek2 (Homo sapiens); conditions: at 1 µM
[15] = target: Serine/threonine-protein kinase Nek6 (Homo sapiens) (UniProt Q9HC98); conditions: at 0.1 µM
Sequence of Serine/threonine-protein kinase Nek6 (Homo sapiens) (Q9HC98 whole entry): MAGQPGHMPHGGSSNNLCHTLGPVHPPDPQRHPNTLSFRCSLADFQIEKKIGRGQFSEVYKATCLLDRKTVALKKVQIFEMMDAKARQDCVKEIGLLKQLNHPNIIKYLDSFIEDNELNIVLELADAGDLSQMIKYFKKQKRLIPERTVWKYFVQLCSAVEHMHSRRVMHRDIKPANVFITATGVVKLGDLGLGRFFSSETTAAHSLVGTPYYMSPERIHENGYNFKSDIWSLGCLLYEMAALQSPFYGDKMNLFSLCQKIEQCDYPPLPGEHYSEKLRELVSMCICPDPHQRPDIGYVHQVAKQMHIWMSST

[16] = target: Serine/threonine-protein kinase Nek6 (Homo sapiens) (UniProt Q9HC98); conditions: at 1 µM
[17] = target: Serine/threonine-protein kinase Nek7 (Homo sapiens) (UniProt Q8TDX7); conditions: at 0.1 µM
Sequence of Serine/threonine-protein kinase Nek7 (Homo sapiens) (Q8TDX7 whole entry, looked up): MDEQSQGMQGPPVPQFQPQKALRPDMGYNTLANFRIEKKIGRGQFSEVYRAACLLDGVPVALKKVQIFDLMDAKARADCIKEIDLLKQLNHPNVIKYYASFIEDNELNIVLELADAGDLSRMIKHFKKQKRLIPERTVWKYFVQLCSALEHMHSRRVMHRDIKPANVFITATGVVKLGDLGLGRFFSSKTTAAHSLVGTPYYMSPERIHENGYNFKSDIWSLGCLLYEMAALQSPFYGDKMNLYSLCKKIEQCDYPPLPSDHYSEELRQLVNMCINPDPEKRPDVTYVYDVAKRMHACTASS

[18] = target: Serine/threonine-protein kinase Nek7 (Homo sapiens) (UniProt Q8TDX7); conditions: at 1 µM
[19] = target: T7, Serine/threonine-protein kinase Nek9 (Homo sapiens) (UniProt Q8TD19); conditions: at 0.1 µM;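 note: reported value is the mean percent inhibition of NEK9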
T7 sequence (whole entry): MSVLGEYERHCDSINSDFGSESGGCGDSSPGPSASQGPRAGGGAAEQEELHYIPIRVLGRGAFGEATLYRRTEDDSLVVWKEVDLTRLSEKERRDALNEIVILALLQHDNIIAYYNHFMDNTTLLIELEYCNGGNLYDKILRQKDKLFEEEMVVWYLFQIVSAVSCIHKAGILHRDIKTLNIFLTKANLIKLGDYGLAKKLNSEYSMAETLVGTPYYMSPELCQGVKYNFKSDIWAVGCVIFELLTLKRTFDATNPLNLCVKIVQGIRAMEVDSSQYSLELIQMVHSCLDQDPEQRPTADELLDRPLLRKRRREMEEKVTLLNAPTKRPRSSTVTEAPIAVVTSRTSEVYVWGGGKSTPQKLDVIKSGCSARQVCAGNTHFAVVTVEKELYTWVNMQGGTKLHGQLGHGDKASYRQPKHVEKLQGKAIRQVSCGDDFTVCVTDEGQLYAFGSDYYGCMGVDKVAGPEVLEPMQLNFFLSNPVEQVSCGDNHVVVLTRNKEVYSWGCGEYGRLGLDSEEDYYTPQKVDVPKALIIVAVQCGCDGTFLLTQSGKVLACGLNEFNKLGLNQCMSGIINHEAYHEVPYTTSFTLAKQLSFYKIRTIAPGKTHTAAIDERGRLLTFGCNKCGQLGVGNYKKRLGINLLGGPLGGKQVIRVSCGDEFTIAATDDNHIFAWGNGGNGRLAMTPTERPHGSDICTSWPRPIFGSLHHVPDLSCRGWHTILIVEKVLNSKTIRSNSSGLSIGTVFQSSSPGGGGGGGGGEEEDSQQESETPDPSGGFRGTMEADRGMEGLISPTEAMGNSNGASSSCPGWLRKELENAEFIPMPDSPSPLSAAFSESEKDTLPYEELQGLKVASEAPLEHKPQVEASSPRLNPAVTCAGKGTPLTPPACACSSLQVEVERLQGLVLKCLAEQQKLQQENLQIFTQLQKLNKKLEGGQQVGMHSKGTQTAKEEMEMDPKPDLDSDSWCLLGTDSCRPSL

[20] = target: T2, Inhibitor of nuclear factor kappa-B kinase subunit alpha (Homo sapiens); conditions: at 1 µM

Sequence of Sphingosine kinase 1 (Homo sapiens) (Q9NYA1 whole entry): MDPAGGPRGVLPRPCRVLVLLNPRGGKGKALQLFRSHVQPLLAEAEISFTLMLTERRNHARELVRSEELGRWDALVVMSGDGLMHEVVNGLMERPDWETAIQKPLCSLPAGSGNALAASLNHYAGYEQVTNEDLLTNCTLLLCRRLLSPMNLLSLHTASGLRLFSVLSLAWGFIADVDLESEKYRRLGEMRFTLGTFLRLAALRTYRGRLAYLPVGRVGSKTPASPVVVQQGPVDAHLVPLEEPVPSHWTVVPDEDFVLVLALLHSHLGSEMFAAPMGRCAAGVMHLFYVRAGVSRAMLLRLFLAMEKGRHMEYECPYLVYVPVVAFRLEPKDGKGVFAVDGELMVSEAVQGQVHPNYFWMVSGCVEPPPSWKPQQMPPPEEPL

Structure (SMILES)	inhibition [1]	inhibition [2]	inhibition [3]	inhibition [4]	inhibition [5]	inhibition [6]	inhibition [7]	inhibition [8]	inhibition [9]	inhibition [10]	inhibition [11]	inhibition [12]	inhibition [13]	inhibition [14]	inhibition [15]	inhibition [16]	inhibition [17]	inhibition [18]	inhibition [19]	inhibition [20]
CN(C)CCOc1ccc(-c2cc(-c3ccc4c(c3)CCC4=NO)c(-c3ccncc3)o2)cc1	-2.32%	-0.68%	0.96%	-3%	0.33%	-4.03%	-1.54%	-1.92%	-1.86%	0%	0.25%	0.32%	-0.54%	0.32%	-0.38%	-0.66%	-2.05%	0.51%	-0.48%	
NCc1ccc(-n2c(-c3nonc3N)nc3cnccc32)cc1	-0.9%	0.05%	-0.74%	9.32%	9.93%	7.27%	8.87%	7.17%	5.51%	11.4%	3.18%	3.48%	6.17%	7.8%	3.51%	3.42%	7.27%	7.6%	2.32%	7.43%
COc1cc2ncn(-c3cc(OCc4ccccc4C(F)(F)F)c(C(C)=O)s3)c2cc1OC	-6.56%	-0.29%	-1.72%	5.99%	2.45%	2.23%	5.2%	9.05%	6.32%	4.7%	2.21%	1.9%	3.91%	4.69%	1.95%	3.34%	1.7%		8.54%	7.97%
